Measured values reported in publication PMC4552634, “A New Set of Chemical Starting Points with Plasmodium falciparum Transmission-Blocking Potential for Antimalarial Drug Discovery” (PLoS ONE, 2015).
Hit rate of the full screen: of about 13,000 compounds, about 3,200 (25%) showed an effect of 50% or more. The list shows a part of the results.

system: P. falciparum stage V gametocytes; set-up: BacTiter-Glo ATP luminescence viability of purified stage V gametocytes in 384-well plates, per cent inhibition versus DMSO; conditions: 48 h, 5 µM; inhibitor

Compared with `COc1ccc2nc(C)cc(Nc3ccc(Oc4ccc(Br)c5ccccc45)c(Cl)c3)c2c1` [TCMDC-124238], `COc1ccc(O)c(C(=O)c2cc(C#N)c(=O)n(-c3ccc(Oc4ccccc4)cc3)c2)c1` [TCMDC-123628] is lower in “% Inhibition” value: 12.09% for the first, -33.17% for the second.

Compared with `CCCNC(=O)Nc1cc2cc(-c3ccc(CN4CCCC4)cc3)ccc2n2c(C)nnc12` [TCMDC-136718], `Cc1ccc(CN2CCCN(Cc3cccc(NC(=O)c4ccc(-c5ccccc5)cc4)c3)CC2)cc1C` [TCMDC-141851] is lower in “% Inhibition” value: 108.6% for the first, -43.17% for the second.

Going from `O=C(/C=C/c1ccc([N+](=O)[O-])cc1)N1CCC(NS(=O)(=O)c2ccc(Br)cc2)CC1` [TCMDC-139442] to `CCCc1ccc(S(=O)(=O)NC2CCN(c3ccnc(Nc4ccc(F)cc4)n3)C2)cc1` (centres unmarked) [TCMDC-133598], the “% Inhibition” value falls from 11.64% to 2.344%.

Going from `COc1ccc(C(=O)CCc2ccc(O)cc2)cc1` [TCMDC-124290] to `COC(=O)c1ccc(CC(C)NCC(O)c2ccccc2Cl)cc1` (centres unmarked) [TCMDC-131422], the “% Inhibition” value rises from -50.17% to 7.207%.

First: CC(C)CNCc1cccc(-c2cccc(CNCCCN3CCN(C)CC3)c2)c1 [TCMDC-140483]
Second: CN1CCN(CCCNCc2cccc(-c3ccc(CNCCc4ccccc4)cc3)c2)CC1 [TCMDC-140643]
The “% Inhibition” value of the first is lower: 101.9% for the first, 103.5% for the second.

First: CC(C)CNCc1cccc(-c2cccc(CNc3ccc4ncccc4c3)c2)c1 [TCMDC-140718]
Second: Cc1ncccc1C(=O)Nc1ccc(-c2cccc(-c3nc4c(C)cccc4[nH]3)c2)cc1 [TCMDC-136862]
The “% Inhibition” value of the first is higher: 9.838% for the first, -37.31% for the second.

Going from `Cc1cccc2[nH]c(-c3ccc(-c4cccc(CNCCCN5CCCC5=O)c4)cc3)nc12` [TCMDC-132758] to `Cc1cccc2[nH]c(-c3cccc(-c4ccc(NC(=O)c5cccnc5)cc4)c3)nc12` [TCMDC-136929], the “% Inhibition” value falls from 19.9% to -10.6%.

First: O=C(NCCN1CCC(c2ccncc2)CC1)c1ccc(Nc2nccc(Nc3ccc(Oc4ccccc4)cc3)n2)cc1 [TCMDC-138610]
Second: COc1ccc(NC(=O)Nc2ccc(C)c(-c3ccc(C(=O)Nc4ccncc4)cc3)c2)cc1 [TCMDC-133705]
The “% Inhibition” value of the first is lower: -43.68% for the first, 11.61% for the second.

Going from `O=C(c1ccc2ccccc2n1)N1CCCc2cc(Br)ccc21` [TCMDC-134838] to `COc1ccc(Nc2nccc(N3CCC(NC(=O)c4cccc(C#N)c4)C3)n2)cc1` (centres unmarked) [TCMDC-133609], the “% Inhibition” value falls from -4.614% to -14.42%.

Compared with `Cc1ccc(C(=O)Nc2ccc(C)c(OC3CCN(CCC(C)C)C3)c2)cc1` (centres unmarked) [TCMDC-133981], `Cc1ccc2c(C3=CCN(CCCCC4(C)C(=O)Nc5c(F)cccc54)CC3)c(C)[nH]c2c1` (centres unmarked) [TCMDC-141005] is higher in “% Inhibition” value: -13.13% for the first, 12.05% for the second.

Going from `N#Cc1c(N)n(CCc2ccc(F)cc2)c2nc3ccccc3nc12` [TCMDC-125779] to `CN(C)CCCn1c(N)c(-c2nc3ccccc3[nH]2)c2nc(C#N)c(C#N)nc21` [TCMDC-123729], the “% Inhibition” value rises from 44.22% to 113.1%.

Going from `CN(C)CCn1c(N)c(-c2nc3ccccc3s2)c2nc(C#N)c(C#N)nc21` [TCMDC-124439] to `CCN(CC)CCCn1c(N)c(-c2nc3ccccc3[nH]2)c2nc(C#N)c(C#N)nc21` [TCMDC-123680], the “% Inhibition” value rises from -7.276% to 117%.

Going from `CCOC(=O)c1ccc(NC(=O)Nc2ccc(-c3ccc(-c4nc5ccccc5[nH]4)cc3)cc2)cc1` [TCMDC-133265] to `Cc1cccc2[nH]c(-c3cccc(-c4ccc(NC(=O)c5cnccc5C(F)(F)F)cc4)c3)nc12` [TCMDC-137119], the “% Inhibition” value rises from -0.3523% to 66.25%.

First: COc1ccc(COc2c(OC)cc(Cc3cnc(N)nc3N)cc2OC)cc1 [TCMDC-138619]
Second: COc1cc(Cc2cnc(N)nc2N)cc(OC)c1OCCNC(=O)[C@@H](N)CCC(=O)O [TCMDC-137685]
The “% Inhibition” value of the first is higher: 7.542% for the first, -2.761% for the second.

Compared with `NC1=NC(c2ccccc2)(c2ccccc2)C(=O)N1CCCCc1ccccn1` [TCMDC-132209], `CC(CCc1ccc(OCc2ccccc2)cc1)NCC(O)c1ccccc1` (centres unmarked) [TCMDC-131472] is higher in “% Inhibition” value: -31.55% for the first, 8.257% for the second.

Compared with `CCCCn1c(C(C)Oc2ccc(Cl)cc2Cl)nc2cc(S(N)(=O)=O)ccc21` (centres unmarked) [TCMDC-125564], `CCOC(=O)c1cc(Cl)cc(Cl)c1OCCCON1C(N)=NC(N)=NC1(C)C` [TCMDC-131703] is higher in “% Inhibition” value: 8.97% for the first, 21.46% for the second.

First: COc1cccc(CCNC(C)Cc2ccc(OCCCCOc3ccccc3)cc2)c1 (centres unmarked) [TCMDC-140020]
Second: CC(Cc1ccc(OCCCCOc2ccccc2)cc1)NCCc1ccccc1Cl (centres unmarked) [TCMDC-140019]
The “% Inhibition” value of the first is higher: 127.9% for the first, 97.11% for the second.

Going from `CC(Cc1ccc(OCc2ccccc2)cc1)Nc1nc2ccccc2c(=O)[nH]1` (centres unmarked) [TCMDC-131532] to `CC(Cc1ccc(OCCCCOc2ccccc2)cc1)NCCc1ccc(Oc2ccccc2)cc1` (centres unmarked) [TCMDC-140021], the “% Inhibition” value rises from -11.7% to 88.65%.

Compared with `COc1ccccc1CCCON1C(N)=NC(N)=NC1(C)C` [TCMDC-131723], `CC1(C)N=C(N)N=C(N)N1OCOc1cc(Cl)c(Cl)cc1Cl` [TCMDC-131783] is higher in “% Inhibition” value: 17.71% for the first, 42.76% for the second.

First: CCCCOc1c(CCC)cc(Cc2cnc(N)nc2N)cc1CCC [TCMDC-137692]
Second: COc1ccc(CNc2cc(C)nc3sc4c(c23)CCC2(C4)OCCO2)cc1 [TCMDC-138981]
The “% Inhibition” value of the first is lower: -41.23% for the first, -1.212% for the second.

Going from `Cc1cccc2[nH]c(-c3cccc(-c4cccc(NC(=O)c5cnccc5C(F)(F)F)c4)c3)nc12` [TCMDC-137118] to `Cc1cccc2[nH]c(-c3ccc(-c4cccc(NC(=O)c5cnccc5C(F)(F)F)c4)cc3)nc12` [TCMDC-137117], the “% Inhibition” value falls from 53.02% to -14.87%.

Compared with `Cc1cccc2[nH]c(-c3cccc(-c4cccc(NC(=O)c5cccnc5)c4)c3)nc12` [TCMDC-136927], `CN(C)CCOc1cc(NC(=O)Nc2cccc3c(-c4ccncc4)cccc23)ccc1I` [TCMDC-139143] is lower in “% Inhibition” value: 36.77% for the first, 27.84% for the second.

First: c1ccc(C2=NN=C(c3ccccn3)C3C4CC(C23)C2C3CC(c5ccccc53)C42)nc1 (centres unmarked) [TCMDC-138248]
Second: NC(N)=NCC=C(c1ccccc1)c1ccccc1 [TCMDC-137566]
The “% Inhibition” value of the first is lower: -12.71% for the first, 51.32% for the second.

First: COc1ccc(C(=O)Nc2cc(Cl)c3c(c2)C2CCCN2CC3)cc1C(F)(F)F (centres unmarked) [TCMDC-139417]
Second: CC(Oc1ccc(Cl)cc1)C(=O)Nc1cc(C(F)(F)F)ccc1N1CCOCC1 (centres unmarked) [TCMDC-125311]
The “% Inhibition” value of the first is lower: -51.32% for the first, 3.686% for the second.

First: COc1cc(NC(=O)/C=C/c2cc(F)cc(F)c2F)cc(OCCN2CCN(CCN3CCOCC3)CC2)c1 [TCMDC-140930]
Second: Cc1cc(F)ccc1[C@H]1C[C@H](N2CCOCC2)CCN1C(=O)N(C)[C@@H](C)c1cc(C(F)(F)F)cc(C(F)(F)F)c1 [TCMDC-138838]
The “% Inhibition” value of the first is lower: -13.83% for the first, 17.17% for the second.

Going from `COc1ccc(-n2nc(C)cc2C(=O)NCc2ccc(-c3c(C)noc3C)cc2)cc1` [TCMDC-133779] to `COc1ccc(-c2cncc3ccc(C(=O)NCc4ccncc4)nc23)cc1` [TCMDC-125411], the “% Inhibition” value rises from 19.66% to 51.25%.

Compared with `COc1ccc(-c2cncc3ccc(C(=O)NCCCn4ccnc4)nc23)cc1` [TCMDC-125412], `Cc1nc(NCCCn2ccnc2)cc(-c2cncc(-c3ccc(OC(F)(F)F)cc3)c2)n1` [TCMDC-125423] is lower in “% Inhibition” value: 77.43% for the first, 9.398% for the second.

Going from `COc1ccc(-c2cc3nc4c(c(NCCCn5ccnc5)n3n2)CCCC4)cc1` [TCMDC-124389] to `COc1ccc(Nc2cc(C)nc(Nc3ccc(NC(C)=O)cc3)n2)cc1` [TCMDC-124979], the “% Inhibition” value falls from -21.29% to -41.12%.

Going from `O=C(Nc1ccc(I)cc1)Nc1ccc(Cn2ncc(N3CCCNCC3)c(Cl)c2=O)cc1` [TCMDC-133322] to `CN(C)CCOc1cc(NC(=O)Nc2ccc(Oc3ccccc3)cc2)ccc1I` [TCMDC-139113], the “% Inhibition” value falls from -17.85% to -27.54%.

First: CC(C)N(Cc1ccc(-c2ccc(C(F)(F)F)cc2)cc1)C(=O)Cn1c(CCc2cccc(F)c2F)cc(=O)c2ccc(CCCN3CCCCC3)cc21 [TCMDC-141581]
Second: CCN(CC)Cc1ccc2c(=O)cc(CCc3cccc(F)c3F)n(CC(=O)N(Cc3ccc(-c4ccc(C(F)(F)F)cc4)cc3)C(C)C)c2c1 [TCMDC-141567]
The “% Inhibition” value of the first is higher: 119.6% for the first, 74.8% for the second.

First: Cc1cc(F)ccc1[C@H]1CNCCN1C(=O)N(C)C(C)(C)c1cc(C(F)(F)F)cc(C(F)(F)F)c1 [TCMDC-138568]
Second: Cc1cc(F)ccc1[C@H]1CNCCN1C(=O)N(C)[C@@H](C)c1cc(C(F)(F)F)cc(C(F)(F)F)c1 [TCMDC-138495]
The “% Inhibition” value of the first is lower: 62.57% for the first, 76.86% for the second.

First: CCNc1cc(C(=O)N[C@@H](Cc2ccccc2)[C@H](O)CNC2CCC(C(C)(C)C)CC2)cc(N2CCCC2=O)c1 (some centres unmarked) [TCMDC-138903]
Second: O=C(CSc1nc2ccccc2c(=O)n1C1CC1)Nc1cc(C(F)(F)F)ccc1Cl [TCMDC-123578]
The “% Inhibition” value of the first is higher: 47.86% for the first, -84.13% for the second.

Compared with `Cc1ccnc2nc(C(=O)Nc3cc(Cl)ccc3N3CCOCC3)nn12` [TCMDC-124435], `CC1CCCN(C(=O)C(C)Nc2cc(Cl)ccc2N2CCOCC2)C1` (centres unmarked) [TCMDC-125110] is higher in “% Inhibition” value: 7.323% for the first, 85% for the second.

Compared with `COc1ccccc1CNC(=O)CCn1c(=O)[nH]c2ccsc2c1=O` [TCMDC-123587], `NC(N)=NCCCN(Cc1ccccc1)c1ccccc1` [TCMDC-131836] is higher in “% Inhibition” value: 30.03% for the first, 40.87% for the second.
